The campaign covered roughly 360,000 compounds. About 1,300 (0.36%) were called active. The full list was thinned out, with actives kept by preference. A number with no mark means an inactive call. No stated cut-off is given here; in the data, active means inhibition above about 19%; inactive means the rest.

The assay deals with T-cell receptor (TCR). Put plainly: inhibitors of human TCR-CD3 interaction, primary screen, biochemical, fluorescence, TAMRA-labeled TCR probe (AID 651800).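 Further: recombinant mutant TCR 2C K166C tagged with TAMRA read by polarization; 0% = receptor in buffer alone and 100% = receptor with positive control.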 The note with it: at 9.4 µM, hits give high values.
Usually inhibition stands for the drop in the measured response relative to a control, in per cent. Regarding `Cc1ccc(C(=O)NNC(=O)c2ccncc2)cc1S(=O)(=O)N1CCCCC1`, the inhibition is -4.33%.

Turning to `Cc1ccc(C)c(NC(=O)CN(C)C(=O)COc2ccc3ccccc3c2)c1`, the inhibition was -2.17%.

Consider `CCc1c(-c2ccccc2OC)ncn1CCc1ccccc1OC`, for which the inhibition was 7.58%.

Regarding `COC(=O)[C@]12C[C@H](CC(=O)NCCCCc3ccccc3)C(=O)N(Cc3ccc4c(c3)OCO4)C1=C[C@H](C(C)(C)C)O[C@@H]2C`, the inhibition was -0.56%.

Take `Cc1ccc(C)c(CN2CCC(CNC(=O)C3CCCN(c4ncnc5c4nc4n5CCCCC4)C3)CC2)c1` (stereo not drawn): the inhibition is -2.34%.

Regarding `CCc1ccc(C2=CC(=O)CC(C)(C)C2=O)cc1`, the inhibition was -0.75%.

In the case of `CC(C)[C@H]1COCCS(=O)(=O)N1Cc1ccccc1-c1cccc2c1sc1ccccc12`, the inhibition was -8.35%.

In the case of `COc1ccccc1Cc1c(-c2ccc(F)cc2)nc2ccc(C)cn12`, the inhibition is -1.71%.

On to `C=CCN1C(=O)N(Cc2ccccc2)c2ccccc2S1(=O)=O`, for which the inhibition is -2.76%.

As to `Cc1ccccc1NCC(=O)N/N=C\c1ccc([N+](=O)[O-])s1`, the inhibition was 21.7% (active).

Turning to `COc1ccc(CCNC(=O)Nc2ccc3c(c2)c(=O)n(C)n3C)cc1OC`, the inhibition was -9.13%.

For the compound `COc1cc(OC)cc(-c2c(-c3ccc(F)cc3)c3cc(-c4ccc5cc[nH]c5c4)ccc3n2C)c1`, the inhibition is -1.04%.

For `CCC(=O)NC(=S)Nc1ccc(NC(=O)c2ccco2)c(Cl)c1`, the inhibition was 27.1% (active).

`O=C(NC(=S)Nc1ccccc1C(=O)O)c1ccc(-c2ccc(Br)cc2)o1`: the inhibition is 4.88%.

Consider `COC(=O)Cc1nnn2c1[C@H](C)[C@H](c1ccccc1[N+](=O)[O-])OCC2`, for which the inhibition was 1.45%.

In the case of `Cc1ccc2nc(-c3ccc(NC(=O)CN(C)S(=O)(=O)c4ccccc4)cc3)sc2c1`, the inhibition was 8.35%.

Turning to `Cc1ncc(CO)c(/C=N/NC(=O)c2cccc(S(=O)(=O)N3CCCC3)c2)c1O`, the inhibition was 27.1% (active).

Turning to `Cc1ccc2nc(CN(C)C(=O)[C@@H](Cc3ccccc3)NC(=O)[C@H]3O[C@@H](n4ccc(=O)[nH]c4=O)[C@H](O)[C@@H]3O)[nH]c2c1`, the inhibition is 3.29%.

Regarding `C[C@@H](NC(=O)OC(C)(C)C)c1nnc(S(=O)(=O)Cc2ccccc2)o1`, the inhibition is 6.57%.

On to `COc1ccccc1-c1ccc([C@@H]2C[C@H]3[C@H](CON3C)CN2S(=O)(=O)c2cc(Cl)cc(Cl)c2)cc1`, for which the inhibition is -0.88%.

As to `O=c1[nH]c(-c2ccccc2)cn1C1CCN(Cc2ccc(-c3nc4ccc(F)cc4nc3-c3ccccc3)cc2)CC1`, the inhibition was 12%.

Take `COC(=O)[C@]12C[C@H](CC(=O)NCCc3ccccc3OC)C(=O)N(Cc3ccccc3)C1=C[C@H](C(C)C)O[C@@H]2C1CC1`: the inhibition is 0.38%.

Take `Nc1[nH]c(C(=O)c2ccccc2)c(-c2ccc(Cl)cc2Cl)c1C(=O)c1ccccc1`: the inhibition is 4.17%.

Take `Oc1ccc(N=Cc2c(O)ccc3ccccc23)cc1`: the inhibition is 44.6% (active).

As to `O=C(Nc1c(Cl)c(C2CC2)nn1-c1ccccc1)C(Cl)(Cl)Cl`, the inhibition is 4.25%.

Regarding `C=CC[C@]12C[C@@]3(O[C@H](c4ccc(C(F)(F)F)cc4)N=C3C[C@H](c3ccc(OC)cc3)[C@H]1C)N(C1CCN(Cc3ccccc3)CC1)C2=O`, the inhibition was 3.26%.

As for `CC1CCN(c2ccc(S(=O)(=O)Nc3cc(C(=O)O)cc(C(=O)O)c3)cc2[N+](=O)[O-])CC1`, the inhibition is 2.91%.

`C[C@H](CO)N1C[C@H](C)[C@@H](CN(C)C(=O)Nc2ccccc2F)OCc2cn(nn2)CCCC1=O`: the inhibition was 4.97%.

Consider `COC(=O)C1=C(C)N(Cc2ccc(F)cc2)C(=S)NC1c1cccc(Cl)c1` (stereo not drawn), for which the inhibition was 3%.

`Cc1[nH]c2ccccc2c1CC(=O)Nc1ccc(Nc2cccnc2)c(-c2cccc(Cl)c2)c1`: the inhibition was 7.27%.

`CCCCOCC1CN(CCCC)S(=O)(=O)c2c(Oc3ccc(F)cc3)cccc2O1` (stereo not drawn): the inhibition is 0.77%.

Consider `CNC(=S)NNC(=O)c1cccn(Cc2ccccc2)c1=O`, for which the inhibition is 45.4% (active).

As for `C=CCn1c(=O)c(C(=O)Nc2ncccc2O)c(O)c2ccccc21`, the inhibition was 29.1% (active).

`O=C(C(=O)N1CCC(CNC(=O)c2cccnc2Cl)CC1)c1cccs1`: the inhibition is 0.67%.

As for `CCOC(=O)Cn1c2c(n(-c3ccc(F)cc3)c1=O)C=C(c1ccccc1)[C@@H](C)C(C(=O)N(C)C1CCCCC1)=C2`, the inhibition is 5.23%.

On to `COC(=O)C1=C(C(=O)OC)C2C=C(C(C)C)C1C(=O)C2(C)O` (stereo not drawn), for which the inhibition was -5.88%.

As to `COC(=O)C1=C(C)N(Cc2ccccc2C(F)(F)F)C(=NCc2ccc(C(F)(F)F)cc2)NC1c1ccc(F)cc1` (stereo not drawn), the inhibition was 10.2%.

As to `CN1c2ccc(C=O)c3c(C=O)ccc(c23)N(C)C1(C)C`, the inhibition is 35% (active).

On to `CCCN1C(=O)c2[nH]nc(-c3ccccc3)c2C1c1ccccc1` (stereo not drawn), for which the inhibition is 1.37%.

As for `O=c1[nH]n(-c2ccc([N+](=O)[O-])cc2)c(=O)c2ccccc12`, the inhibition was 57% (active).

On to `COc1ccccc1C(=O)NCC(=O)OCC(=O)NNC(=O)c1ccc(Br)cc1`, for which the inhibition is 7.36%.

Take `COc1ccc(C(=O)NC(=S)NNC(=O)CCc2ccccc2)cc1`: the inhibition is 101% (active).

Take `COC(=O)C1=C(C)N(Cc2ccccc2C(F)(F)F)C(=NCC2CC2)NC1c1cccc(Cl)c1` (stereo not drawn): the inhibition is 5.09%.

In the case of `C=CCn1c(=O)c(C(=O)NCc2ccc3c(c2)OCO3)c(O)c2ccccc21`, the inhibition is 4.79%.

For the compound `CC1=CC(C)(C)NC(=S)N1NC(=O)c1ccccc1Cl`, the inhibition is -4.79%.

As for `Cc1cc(C)c(NC(=O)CN2C(=O)NC(Cc3ccccc3)C2=O)c(C)c1` (stereo not drawn), the inhibition is -1.72%.

In the case of `COC(=O)[C@]12C[C@H](CC(=O)NCc3ccccc3)C(=O)N(CCC3=CCCCC3)C1=C[C@H](C(C)(C)C)O[C@@H]2C`, the inhibition was -4.03%.

Consider `O=C(NCc1ccccc1)[C@@H]1CCCN1C(=O)[C@H]1CCCN1C(=O)c1cccc(Cl)c1`, for which the inhibition is 5.36%.

Regarding `O=C(N[C@H](Cc1ccccc1)C(=O)N1CCCN(Cc2cccs2)CC1)[C@H]1O[C@@H](n2ccc(=O)[nH]c2=O)[C@H](O)[C@@H]1O`, the inhibition is -1.23%.

Take `COc1ccc(NS(=O)(=O)c2cc(NC(=O)c3ccc(S(=O)(=O)N(C)C)cc3)ccc2N2CCOCC2)cc1`: the inhibition was 1.69%.

As to `CN1CCCCC(NC(=O)C(C)(C)C)C1=O` (stereo not drawn), the inhibition is -0.73%.

`O=C(Nc1cccc(-c2nc3ccccc3[nH]2)c1)c1ccc(C(=O)Nc2cccc(-c3nc4ccccc4[nH]3)c2)cc1`: the inhibition was 26.7% (active).

Consider `COC(=O)Cc1nnn2c1[C@H](C)[C@@H](OC)c1cc(Br)ccc1-2`, for which the inhibition was -3.71%.

Source of the values: PubChem BioAssay AID651800 (The Scripps Research Institute Molecular Screening Center, 2012).
